Tests used:
[1] = target: Protein kinase C gamma type (Homo sapiens) (UniProt P05129); conditions: at 1 µM;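 also: each value is an averaged percent inhibition of the enzyme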
[2] = target: T1, Protein kinase C iota type (Homo sapiens) (UniProt P41743); conditions: at 0.1 µM
T1 sequence (whole entry): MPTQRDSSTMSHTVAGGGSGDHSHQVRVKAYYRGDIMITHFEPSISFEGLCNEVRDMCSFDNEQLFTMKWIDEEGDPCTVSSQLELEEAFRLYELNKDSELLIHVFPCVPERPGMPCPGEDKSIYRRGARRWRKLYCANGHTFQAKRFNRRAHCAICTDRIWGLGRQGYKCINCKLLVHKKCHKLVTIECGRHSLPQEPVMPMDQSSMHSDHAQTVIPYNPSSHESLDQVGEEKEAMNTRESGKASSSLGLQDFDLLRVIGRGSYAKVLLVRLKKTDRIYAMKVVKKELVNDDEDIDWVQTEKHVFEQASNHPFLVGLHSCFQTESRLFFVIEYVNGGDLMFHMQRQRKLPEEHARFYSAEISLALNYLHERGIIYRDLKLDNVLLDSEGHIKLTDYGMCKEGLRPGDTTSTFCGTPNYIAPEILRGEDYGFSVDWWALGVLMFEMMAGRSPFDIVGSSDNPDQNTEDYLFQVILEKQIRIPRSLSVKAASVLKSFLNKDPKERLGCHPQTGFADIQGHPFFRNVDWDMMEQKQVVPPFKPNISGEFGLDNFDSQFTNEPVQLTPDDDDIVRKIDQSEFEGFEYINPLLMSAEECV

[3] = target: T1, Protein kinase C iota type (Homo sapiens); conditions: at 1 µM
[4] = target: Protein kinase C theta type (Homo sapiens) (UniProt Q04759); conditions: at 0.1 µM
Protein kinase C theta type (Homo sapiens), sequence (Q04759 whole entry, looked up): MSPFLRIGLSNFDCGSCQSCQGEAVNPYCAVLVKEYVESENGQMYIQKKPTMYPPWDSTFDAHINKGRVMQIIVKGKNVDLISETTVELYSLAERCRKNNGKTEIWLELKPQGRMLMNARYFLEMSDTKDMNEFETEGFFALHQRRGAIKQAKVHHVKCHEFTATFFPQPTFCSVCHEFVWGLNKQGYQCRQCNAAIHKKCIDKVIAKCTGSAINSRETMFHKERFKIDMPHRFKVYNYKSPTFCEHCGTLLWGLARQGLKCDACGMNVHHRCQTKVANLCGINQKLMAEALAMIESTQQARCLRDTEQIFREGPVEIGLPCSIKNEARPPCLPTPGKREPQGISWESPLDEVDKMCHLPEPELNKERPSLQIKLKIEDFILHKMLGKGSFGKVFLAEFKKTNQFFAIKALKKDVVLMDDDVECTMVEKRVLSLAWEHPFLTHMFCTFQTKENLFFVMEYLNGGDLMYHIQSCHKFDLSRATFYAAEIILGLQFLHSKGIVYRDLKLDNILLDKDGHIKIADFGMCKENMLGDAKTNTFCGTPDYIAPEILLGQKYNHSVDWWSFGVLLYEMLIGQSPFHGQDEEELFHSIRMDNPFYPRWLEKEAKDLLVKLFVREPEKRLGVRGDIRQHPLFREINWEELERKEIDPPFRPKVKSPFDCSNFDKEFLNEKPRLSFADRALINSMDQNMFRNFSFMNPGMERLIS

[5] = target: Protein kinase C theta type (Homo sapiens) (UniProt Q04759); conditions: at 1 µM
[6] = target: Protein kinase C beta type (Homo sapiens) (UniProt P05771); conditions: at 0.1 µM
Protein kinase C beta type (Homo sapiens), sequence (P05771 2-671 limits assumed): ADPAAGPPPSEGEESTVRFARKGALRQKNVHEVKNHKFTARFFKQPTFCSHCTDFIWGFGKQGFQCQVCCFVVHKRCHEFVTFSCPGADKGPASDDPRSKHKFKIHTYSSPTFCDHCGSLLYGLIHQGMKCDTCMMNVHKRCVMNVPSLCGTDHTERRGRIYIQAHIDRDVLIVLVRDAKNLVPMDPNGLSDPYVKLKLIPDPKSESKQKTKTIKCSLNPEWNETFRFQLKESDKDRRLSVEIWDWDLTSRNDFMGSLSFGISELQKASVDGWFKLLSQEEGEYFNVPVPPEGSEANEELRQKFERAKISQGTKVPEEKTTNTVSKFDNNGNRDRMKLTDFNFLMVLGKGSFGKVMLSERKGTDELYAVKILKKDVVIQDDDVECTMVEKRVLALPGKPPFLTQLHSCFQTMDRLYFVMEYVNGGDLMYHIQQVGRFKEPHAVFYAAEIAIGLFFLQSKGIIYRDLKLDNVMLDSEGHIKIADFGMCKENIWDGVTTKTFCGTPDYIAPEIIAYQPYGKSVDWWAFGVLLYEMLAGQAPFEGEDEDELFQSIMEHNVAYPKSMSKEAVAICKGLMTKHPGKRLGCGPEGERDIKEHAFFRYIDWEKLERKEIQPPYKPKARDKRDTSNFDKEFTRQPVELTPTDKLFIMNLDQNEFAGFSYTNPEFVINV

[7] = target: Protein kinase C beta type (Homo sapiens) (UniProt P05771); conditions: at 1 µM
[8] = target: T2, Serine/threonine-protein kinase D1 (Homo sapiens) (UniProt Q15139); conditions: at 0.1 µM
T2 sequence (whole entry): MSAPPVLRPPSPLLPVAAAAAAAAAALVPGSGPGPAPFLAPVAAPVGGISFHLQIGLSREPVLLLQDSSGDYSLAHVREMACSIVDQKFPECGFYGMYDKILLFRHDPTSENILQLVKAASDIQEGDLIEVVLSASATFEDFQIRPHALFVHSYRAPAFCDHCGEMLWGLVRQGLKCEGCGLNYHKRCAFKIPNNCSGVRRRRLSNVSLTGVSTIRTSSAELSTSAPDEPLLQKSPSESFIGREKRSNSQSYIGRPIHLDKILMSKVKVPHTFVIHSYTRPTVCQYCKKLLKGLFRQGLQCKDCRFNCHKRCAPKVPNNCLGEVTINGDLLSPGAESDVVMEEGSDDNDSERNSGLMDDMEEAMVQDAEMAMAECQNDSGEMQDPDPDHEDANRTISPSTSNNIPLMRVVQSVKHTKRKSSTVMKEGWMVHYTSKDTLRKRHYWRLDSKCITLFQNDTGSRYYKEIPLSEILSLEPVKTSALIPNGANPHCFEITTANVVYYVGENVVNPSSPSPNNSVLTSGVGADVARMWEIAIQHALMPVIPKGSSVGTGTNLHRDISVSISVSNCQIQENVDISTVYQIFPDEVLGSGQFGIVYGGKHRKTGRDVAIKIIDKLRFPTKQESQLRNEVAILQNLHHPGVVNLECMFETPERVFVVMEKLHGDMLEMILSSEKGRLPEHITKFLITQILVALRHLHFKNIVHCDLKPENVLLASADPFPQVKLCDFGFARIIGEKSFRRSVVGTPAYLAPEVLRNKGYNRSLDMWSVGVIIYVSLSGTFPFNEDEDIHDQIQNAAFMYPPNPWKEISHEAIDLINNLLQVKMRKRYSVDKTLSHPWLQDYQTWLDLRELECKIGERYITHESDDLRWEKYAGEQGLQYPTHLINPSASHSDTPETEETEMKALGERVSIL

[9] = target: T2, Serine/threonine-protein kinase D1 (Homo sapiens); conditions: at 1 µM
[10] = target: T3, Serine/threonine-protein kinase D2 (Homo sapiens) (UniProt Q9BZL6); conditions: at 0.1 µM
T3 sequence (whole entry): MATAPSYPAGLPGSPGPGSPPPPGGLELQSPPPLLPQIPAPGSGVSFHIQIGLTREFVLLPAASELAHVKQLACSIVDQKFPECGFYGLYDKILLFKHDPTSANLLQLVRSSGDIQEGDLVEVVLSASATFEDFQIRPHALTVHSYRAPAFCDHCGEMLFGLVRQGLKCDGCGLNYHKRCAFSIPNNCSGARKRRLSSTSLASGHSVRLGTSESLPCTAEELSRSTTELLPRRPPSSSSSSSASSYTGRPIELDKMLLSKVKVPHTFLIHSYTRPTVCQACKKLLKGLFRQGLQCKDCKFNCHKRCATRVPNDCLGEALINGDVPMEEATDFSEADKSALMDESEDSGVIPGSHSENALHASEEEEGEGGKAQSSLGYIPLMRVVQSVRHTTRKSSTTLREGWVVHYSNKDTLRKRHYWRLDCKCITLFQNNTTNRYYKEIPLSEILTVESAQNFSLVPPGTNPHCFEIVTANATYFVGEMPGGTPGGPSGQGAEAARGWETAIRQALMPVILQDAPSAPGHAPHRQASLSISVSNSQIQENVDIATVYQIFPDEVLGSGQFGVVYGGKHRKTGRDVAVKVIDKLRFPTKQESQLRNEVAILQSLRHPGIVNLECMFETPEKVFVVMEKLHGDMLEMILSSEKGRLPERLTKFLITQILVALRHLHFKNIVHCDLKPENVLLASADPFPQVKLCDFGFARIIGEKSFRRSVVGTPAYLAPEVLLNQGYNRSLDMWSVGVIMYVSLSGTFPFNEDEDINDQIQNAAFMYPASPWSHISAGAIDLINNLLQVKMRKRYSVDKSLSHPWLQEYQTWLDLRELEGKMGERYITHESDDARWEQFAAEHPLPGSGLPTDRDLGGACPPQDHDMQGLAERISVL

[11] = target: T3, Serine/threonine-protein kinase D2 (Homo sapiens); conditions: at 1 µM
[12] = target: T4, Serine/threonine-protein kinase D3 (Homo sapiens) (UniProt O94806); conditions: at 0.1 µM
T4 sequence (whole entry): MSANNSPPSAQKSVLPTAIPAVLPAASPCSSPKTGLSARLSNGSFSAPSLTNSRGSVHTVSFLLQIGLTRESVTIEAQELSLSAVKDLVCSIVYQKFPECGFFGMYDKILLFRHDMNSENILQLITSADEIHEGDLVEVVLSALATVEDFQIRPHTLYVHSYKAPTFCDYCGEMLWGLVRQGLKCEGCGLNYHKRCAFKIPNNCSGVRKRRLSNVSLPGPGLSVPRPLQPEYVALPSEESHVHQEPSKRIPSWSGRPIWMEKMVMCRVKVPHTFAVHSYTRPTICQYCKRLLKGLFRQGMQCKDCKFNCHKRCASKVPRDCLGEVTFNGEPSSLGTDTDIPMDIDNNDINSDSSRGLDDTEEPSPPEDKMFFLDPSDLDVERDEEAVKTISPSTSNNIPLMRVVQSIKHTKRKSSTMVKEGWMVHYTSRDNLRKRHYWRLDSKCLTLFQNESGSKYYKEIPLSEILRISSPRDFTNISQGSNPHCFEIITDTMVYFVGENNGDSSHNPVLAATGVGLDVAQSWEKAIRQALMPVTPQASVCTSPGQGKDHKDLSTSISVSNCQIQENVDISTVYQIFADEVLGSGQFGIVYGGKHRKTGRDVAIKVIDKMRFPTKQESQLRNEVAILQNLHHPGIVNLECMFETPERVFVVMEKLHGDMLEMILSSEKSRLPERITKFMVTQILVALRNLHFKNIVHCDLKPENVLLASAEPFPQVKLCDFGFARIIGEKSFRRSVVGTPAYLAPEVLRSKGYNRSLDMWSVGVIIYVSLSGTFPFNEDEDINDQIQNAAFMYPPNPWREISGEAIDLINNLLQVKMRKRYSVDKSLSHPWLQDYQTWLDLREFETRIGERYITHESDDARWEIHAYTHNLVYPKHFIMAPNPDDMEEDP

[13] = target: T4, Serine/threonine-protein kinase D3 (Homo sapiens); conditions: at 1 µM
[14] = target: T5, cGMP-dependent protein kinase 1 (Homo sapiens) (UniProt Q13976); conditions: at 0.1 µM
T5 sequence (whole entry): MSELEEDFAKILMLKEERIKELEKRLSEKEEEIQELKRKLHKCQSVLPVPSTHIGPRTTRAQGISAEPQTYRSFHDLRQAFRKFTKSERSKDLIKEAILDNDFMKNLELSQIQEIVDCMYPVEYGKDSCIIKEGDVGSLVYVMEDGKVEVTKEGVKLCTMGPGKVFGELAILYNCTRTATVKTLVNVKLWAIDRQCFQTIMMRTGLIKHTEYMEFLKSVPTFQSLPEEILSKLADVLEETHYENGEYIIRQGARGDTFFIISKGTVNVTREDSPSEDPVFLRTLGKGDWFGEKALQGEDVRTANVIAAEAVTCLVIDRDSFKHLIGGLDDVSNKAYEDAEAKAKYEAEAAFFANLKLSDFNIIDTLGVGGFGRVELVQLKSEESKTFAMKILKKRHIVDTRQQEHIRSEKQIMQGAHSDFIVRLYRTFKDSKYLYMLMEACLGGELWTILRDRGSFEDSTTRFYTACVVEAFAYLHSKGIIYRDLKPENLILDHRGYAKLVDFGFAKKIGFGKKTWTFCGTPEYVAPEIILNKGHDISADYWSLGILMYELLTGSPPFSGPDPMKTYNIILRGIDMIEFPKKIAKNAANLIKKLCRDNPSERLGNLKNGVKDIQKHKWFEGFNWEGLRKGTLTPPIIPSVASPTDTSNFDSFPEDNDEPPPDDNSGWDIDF

[15] = target: T5, cGMP-dependent protein kinase 1 (Homo sapiens); conditions: at 1 µM
[16] = target: T6, cGMP-dependent protein kinase 2 (Homo sapiens) (UniProt Q13237); conditions: at 0.1 µM
T6 sequence (whole entry): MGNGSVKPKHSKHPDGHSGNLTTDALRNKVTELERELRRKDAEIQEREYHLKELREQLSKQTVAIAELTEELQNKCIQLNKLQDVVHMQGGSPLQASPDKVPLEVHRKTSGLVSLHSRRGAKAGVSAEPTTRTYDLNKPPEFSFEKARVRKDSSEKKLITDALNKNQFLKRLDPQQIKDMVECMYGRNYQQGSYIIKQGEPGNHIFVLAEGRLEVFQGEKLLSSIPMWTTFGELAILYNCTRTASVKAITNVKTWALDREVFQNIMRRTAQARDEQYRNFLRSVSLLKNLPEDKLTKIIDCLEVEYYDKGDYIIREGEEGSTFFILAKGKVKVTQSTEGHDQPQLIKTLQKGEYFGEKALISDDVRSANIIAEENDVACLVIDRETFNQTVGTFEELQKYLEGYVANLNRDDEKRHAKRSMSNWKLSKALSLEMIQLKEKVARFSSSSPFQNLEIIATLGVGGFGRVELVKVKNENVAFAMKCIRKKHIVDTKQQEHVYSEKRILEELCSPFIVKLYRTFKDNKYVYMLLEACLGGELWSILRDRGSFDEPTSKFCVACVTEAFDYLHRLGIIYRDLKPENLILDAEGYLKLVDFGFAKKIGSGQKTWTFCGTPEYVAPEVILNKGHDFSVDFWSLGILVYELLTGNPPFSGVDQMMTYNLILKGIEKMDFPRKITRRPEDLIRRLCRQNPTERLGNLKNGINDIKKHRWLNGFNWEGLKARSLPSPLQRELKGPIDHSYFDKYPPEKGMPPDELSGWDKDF

[17] = target: T6, cGMP-dependent protein kinase 2 (Homo sapiens); conditions: at 1 µM
[18] = target: T7, cAMP-dependent protein kinase catalytic subunit PRKX (Homo sapiens) (UniProt P51817); conditions: at 0.1 µM
T7 sequence (whole entry): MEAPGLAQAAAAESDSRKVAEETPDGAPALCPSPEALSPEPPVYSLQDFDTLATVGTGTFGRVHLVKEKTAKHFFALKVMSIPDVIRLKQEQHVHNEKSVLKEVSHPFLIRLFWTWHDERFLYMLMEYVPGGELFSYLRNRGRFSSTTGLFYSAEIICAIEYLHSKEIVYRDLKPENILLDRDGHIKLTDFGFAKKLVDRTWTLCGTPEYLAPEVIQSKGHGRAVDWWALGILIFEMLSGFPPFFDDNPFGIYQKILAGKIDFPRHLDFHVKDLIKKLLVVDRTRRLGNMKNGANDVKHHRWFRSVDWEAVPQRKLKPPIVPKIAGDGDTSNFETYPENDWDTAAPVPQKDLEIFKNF

[19] = target: T7, cAMP-dependent protein kinase catalytic subunit PRKX (Homo sapiens); conditions: at 1 µM
[20] = target: Rho-associated protein kinase 1 (Homo sapiens) (UniProt Q13464); conditions: at 0.1 µM;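 also: values are mean percent inhibition of ROCK1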
Rho-associated protein kinase 1 (Homo sapiens), sequence (Q13464 2-1354 limits assumed): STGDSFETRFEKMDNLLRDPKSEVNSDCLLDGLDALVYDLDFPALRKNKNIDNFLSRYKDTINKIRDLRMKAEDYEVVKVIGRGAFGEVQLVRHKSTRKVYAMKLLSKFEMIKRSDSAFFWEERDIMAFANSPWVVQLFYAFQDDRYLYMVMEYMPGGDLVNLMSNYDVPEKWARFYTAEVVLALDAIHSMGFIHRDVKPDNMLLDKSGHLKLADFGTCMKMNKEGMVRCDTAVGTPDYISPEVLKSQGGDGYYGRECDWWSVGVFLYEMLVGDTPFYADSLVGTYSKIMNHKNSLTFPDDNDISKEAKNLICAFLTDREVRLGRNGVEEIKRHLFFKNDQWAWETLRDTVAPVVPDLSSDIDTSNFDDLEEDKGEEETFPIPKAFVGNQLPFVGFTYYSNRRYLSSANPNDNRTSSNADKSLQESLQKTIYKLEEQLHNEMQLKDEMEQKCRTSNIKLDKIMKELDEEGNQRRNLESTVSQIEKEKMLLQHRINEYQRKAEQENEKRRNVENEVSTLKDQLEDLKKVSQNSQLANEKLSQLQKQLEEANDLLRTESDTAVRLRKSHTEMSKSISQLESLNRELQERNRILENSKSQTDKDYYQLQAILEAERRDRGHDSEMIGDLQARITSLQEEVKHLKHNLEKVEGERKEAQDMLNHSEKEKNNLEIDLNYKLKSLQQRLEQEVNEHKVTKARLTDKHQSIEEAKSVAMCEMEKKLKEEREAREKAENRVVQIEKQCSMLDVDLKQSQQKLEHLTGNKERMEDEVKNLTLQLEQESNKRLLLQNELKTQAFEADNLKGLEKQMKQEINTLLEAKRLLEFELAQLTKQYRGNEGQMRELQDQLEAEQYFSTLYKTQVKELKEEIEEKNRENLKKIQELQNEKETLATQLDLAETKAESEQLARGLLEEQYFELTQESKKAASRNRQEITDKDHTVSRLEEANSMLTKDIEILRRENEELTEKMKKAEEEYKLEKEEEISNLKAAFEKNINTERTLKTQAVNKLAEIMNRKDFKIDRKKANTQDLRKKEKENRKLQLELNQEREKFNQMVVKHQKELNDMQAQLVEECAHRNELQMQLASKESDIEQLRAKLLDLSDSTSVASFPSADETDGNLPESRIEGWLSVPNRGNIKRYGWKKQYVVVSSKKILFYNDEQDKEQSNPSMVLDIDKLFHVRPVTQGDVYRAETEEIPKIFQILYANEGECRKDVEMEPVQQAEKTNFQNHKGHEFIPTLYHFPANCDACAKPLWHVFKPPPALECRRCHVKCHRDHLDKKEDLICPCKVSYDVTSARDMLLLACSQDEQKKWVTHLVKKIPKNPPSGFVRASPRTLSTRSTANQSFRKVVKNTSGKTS

Row | Compound | inhibition [1] [%] | inhibition [2] [%] | inhibition [3] [%] | inhibition [4] [%] | inhibition [5] [%] | inhibition [6] [%] | inhibition [7] [%] | inhibition [8] [%] | inhibition [9] [%] | inhibition [10] [%] | inhibition [11] [%] | inhibition [12] [%] | inhibition [13] [%] | inhibition [14] [%] | inhibition [15] [%] | inhibition [16] [%] | inhibition [17] [%] | inhibition [18] [%] | inhibition [19] [%] | inhibition [20] [%]
1 | CN(c1ccc(NC(=O)Nc2ccc(OC(F)(F)F)cc2)cc1)c1ccnc(Nc2cccc(S(N)(=O)=O)c2)n1 | 2.99 | 0.52 | -0.73 | 0.61 | 0.96 | -0.08 | 0.69 | 2.95 | 4.48 | 3.68 | 3.78 | 3.1 | 3.42 | -0.15 | 0.56 | 0.76 | -0.82 | 0.6 | 0 | -0.35
2 | NS(=O)(=O)c1ccc(Nc2cc(-c3cccc(O)c3)n[nH]2)cc1 | 5.97 | 2.37 | 3.83 | 3.09 | 3.2 | 1.35 | 3.75 | 4.8 | 11.4 | 5.45 | 7.41 | 6.55 | 8.42 | 5.01 | 5.23 | 3.66 | 5.03 | 3.04 | 2.25 | 1.47
3 | CN1CCN(C(=O)c2ccc(NC(=O)Nc3ccc(N(C)c4ccnc(Nc5ccc(CS(C)(=O)=O)cc5)n4)cc3)cc2)CC1 | 2.89 | -0.67 | -0.1 | 1.17 | 1.43 | 1.51 | 2.4 | 2.19 | 6.28 | 2.12 | 3.43 | 1.06 | 3.69 | 1.76 | 3.23 | 1.26 | 1.71 | 1.71 | 0.77 | 2.82

— ChEMBL document CHEMBL1961873, “Compounds: GSK PKIS; Assays: Nanosyn kinase panel” (2012)
